For eleven molecules, Potency, viability (% of control) and viability, % of control results are on record in PubChem BioAssay (NCATS).

Experiment [1] in a line: Viability qHTS for spleen associated tyrosine kinase inhibitor (SYKi) naive MV4-11 cells (AID 1963823). Further: nearly all actives have a fitted effect of over 40% in size. The settings on record: MV4-11 AML viability, CellTiter-Glo luminescence, 72 h; series mostly up to 45 µM. In outline:
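qHTS, SYK inhibitor-naive MV4-11; 500 cells/well; 72 hr compound exposure, 37 C; CellTiter-Glo added, 10 min RT; luminescence read.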
A general note: qHTS replaces the single test concentration by a dilution series.

The nature of experiment [2]: Viability qHTS for spleen associated tyrosine kinase inhibitor (SYKi) drug resistant MV4-11 cells (AID 1963824). Further: nearly all actives have a fitted effect of over 35% in size. Particulars: SYKi-resistant MV4-11 viability, CellTiter-Glo, 72 h; series mostly up to 45 µM. In outline:
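CellTiter-Glo luminescence, read 10 min after reagent addition, reports viability after a 72 hr compound exposure. Cells are an MV4-11 line made resistant to SYK inhibition, seeded at 500 per well onto compound-containing plates.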

Results filed as inconclusive are left out. Values without a mark were called inactive. Calls of active or inactive are those of the source. The call rests on the fitted dose curve; in most records, active means well fitted cell-killing curve with a large enough effect; inconclusive means small, poorly fitted or top-dose-only effect, or effect the other way; inactive means no such curve, though single readings can be large or run the other way.
Potency means the concentration at half of the fitted maximal effect.

As to `COC(=O)C1=CO[C@@H](O[C@@H]2O[C@H](CO)[C@@H](O)[C@H](O)[C@H]2O)[C@@H]2[C@@H](C)[C@@H](OC(=O)/C=C/c3ccccc3)[C@@H](O)[C@H]12`, the Potency result in experiment [1] and in experiment [2] was “inactive” in each case.

With `CS(=O)(=O)NCC1CCC(Nc2nc3c(s2)CCSc2ccccc2-3)CC1` (configuration not stated), the Potency in experiment [1] is 2310 nM (active); in experiment [2], 4610 nM (active).

Consider `CCc1c(C)nc2c(-c3cnn(-c4cc(CO)ccn4)c3)c[nH]n2c1=O`, for which the Potency entry in experiment [1] and in experiment [2] was “inactive” throughout.

Consider `C=C1C(=O)O[C@@H]2C3=C(C)CCC[C@]3(C)CC[C@@]12O`, for which the Potency in experiment [1] was 1640 nM (active); in experiment [2], 731 nM (active).

Take `C1CCC[C@H]2CCCN3CC[C@@H](CCCCCC[C@@H]4CCCN5CC[C@@H](CC1)O[C@@H]45)O[C@@H]23`: the viability (% of control) in experiment [1] is 90.7% [at 0.177 µM]. The viability, % of control in experiment [2] is 87.9% [at 0.177 µM].

`O=S(=O)(NCC1CC1)c1ccc(Nc2nccc(N3CCCc4cc(O)ccc43)n2)cc1`: the values for the Potency in experiment [1] and in experiment [2] were 146 nM (active) and 206 nM (active), respectively.

Consider `C=C(CCO[C@@H]1O[C@H](CO)[C@@H](O)[C@H](O)[C@H]1O)C(=O)O`, for which the Potency result in experiment [1] and in experiment [2] was “inactive” each time.

With `O=C(NCc1ccccn1)Nc1nnc(-c2ccco2)o1`, the Potency result in experiment [1] and in experiment [2] was “inactive” throughout.

For the molecule `O=C(/C=C/c1ccc(O)c(O)c1)OC[C@H]1O[C@@H](OC2CCCCC2O)[C@H](O)[C@@H](O)[C@@H]1O` (some centres not stated), the Potency result in experiment [1] and in experiment [2] was “inactive” throughout.

Take `C=CC1C(O[C@@H]2O[C@H](CO)[C@@H](O)[C@H](O)[C@H]2O)OC=C(C(=O)OC)C1Cc1nccc2c1[nH]c1ccccc12` (some centres not stated): in experiment [1], the Potency result was “inactive”. Moreover, the Potency in experiment [2] is 3990 nM (active).

In the case of `COc1cc(/C=C/C(=O)O[C@@H]2C[C@](O)(C(=O)O)C[C@@H](O)[C@H]2O)ccc1O`, the Potency entry in experiment [1] and in experiment [2] was “inactive” in each case.
